Screening results from PubChem BioAssay.
PLK1 PBD block – inhibitors of human PLK1 polo-box domain binding; actives 2.8% (n = 360,000); Potency, µM, for the others: max response, negative = inhibition, actives largely listed as inhibitors; Plk1 PBD binding of FITC phosphopeptide, fluorescence polarization; AID 720504; note: series mostly up to about 57 µM; % is set by controls: 0 for no effect and ±100 for the full control effect; nearly all actives have a fitted effect of over 65% in size
JMJD2A Tudor – inhibitors of human JMJD2A Tudor domain; O75164; AID 504339; Potency, µM (titrated, usually from 114 µM), for the others: at the highest dose activity change, negative = inhibition, most hits filed as inhibitors; actives 4.4% (n = 390,000); AlphaScreen JMJD2A-Tudor / H3K4me3 peptide binding; note: % is set by controls: 0 for no effect and ±100 for the full control effect; nearly all actives have a fitted effect of over 50% in size
Sfp PPTase inh – inhibitors of Bacillus subtilis Sfp phosphopantetheinyl transferase. Q9F4F7. Biochemical Sfp PPTase activity, qHTS. Potency, µM, inactives show largest response in the series, negative = inhibition, actives largely listed as inhibitors. actives 3.5% (n = 310,000);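 note: the enzyme is Sfp with the accession as filed and its product quenches rhodamine fluorescence; 0% = enzyme reaction without inhibitor and -100% = no enzyme wells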
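Fluorescence-quenching assay: 15 nM Sfp-PPTase preincubated 15 min at room temperature with compound, then 5 uM rhodamine-CoA and 12.5 uM BHQ-2-labelled YbbR peptide added. Fluorescence (ex 525/em 598 nm) read at start and after 30 min; difference gives rate.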
HP1b chromo inh – HP1-beta chromodomain-methylated histone interaction inhibition; AlphaScreen HP1-beta / biotin-H3K9me3 peptide binding; Potency, µM (highest dose often 114 µM), without a hit: top-dose activity change, negative = inhibition, actives largely listed as inhibitors; actives 0.56% (n = 390,000); note: nearly all actives have a fitted effect of over 70% in size
Target sequence (P83916 whole entry, looked up): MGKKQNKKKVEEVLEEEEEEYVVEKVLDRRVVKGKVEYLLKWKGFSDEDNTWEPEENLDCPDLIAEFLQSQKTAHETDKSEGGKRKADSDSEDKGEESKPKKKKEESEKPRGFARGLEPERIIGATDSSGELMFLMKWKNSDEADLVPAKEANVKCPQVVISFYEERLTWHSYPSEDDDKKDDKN
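HP1-beta protein (50 nM final) preincubated 30 min at room temperature with biotinylated H3(1-18)K9me3 peptide (50 nM) in PBS pH 7.4, 0.01% Tween-20, then compound added for 30 min. AlphaScreen streptavidin donor/nickel chelate acceptor beads (10 ug/mL final), 30 min dark, luminescence read.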
BAZ2B block – blocks human BAZ2B. AlphaScreen BAZ2B-H3K14Ac peptide displacement. Potency, µM (series often up to 114 µM), inactives show top-dose activity change, negative = inhibition, usual class: inhibitors. actives 4.4% (n = 360,000). Q9UIF8; note: % is set by controls: 0 for no effect and ±100 for the full control effect; nearly all actives have a fitted effect of over 60% in size
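Inhibition is scored as reduced AlphaScreen emission. The BAZ2B/b-H3(5-23)K14Ac complex (50 nM each) in PBS pH 7.4, 0.01% Tween-20 meets compound (up to 110 uM) for 30 min at RT before bead addition.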
G9a inh – blocks human histone lysine methyltransferase G9a; Q96KQ7; G9a H3K9 monomethylation, AlphaScreen, 2 h; actives 8.8% (n = 350,000); Potency, µM (doses to about 102 µM), inactives show at the highest dose activity, negative = inhibition, actives largely listed as inhibitors; note: % is set by controls: 0 for no effect and ±100 for the full control effect; nearly all actives have a fitted effect of over 75% in size
Target sequence (Q96KQ7 913-1193 limits assumed): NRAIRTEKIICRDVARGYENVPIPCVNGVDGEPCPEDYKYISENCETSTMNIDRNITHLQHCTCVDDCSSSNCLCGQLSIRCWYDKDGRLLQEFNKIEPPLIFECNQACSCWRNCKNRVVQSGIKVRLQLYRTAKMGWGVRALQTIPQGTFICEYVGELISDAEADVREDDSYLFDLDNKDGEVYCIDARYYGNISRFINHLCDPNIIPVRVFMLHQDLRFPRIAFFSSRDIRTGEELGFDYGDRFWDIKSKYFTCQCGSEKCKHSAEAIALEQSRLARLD
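Compounds were preincubated with 20 nM G9a for 15 min, after which biotinylated H3K9 peptide (500 nM) and SAM (20 uM) started a 2 h room-temperature reaction. Monomethylated product was quantified by antibody-based AlphaScreen chemiluminescence.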
The depositor's hits bear a star; ? = inconclusive; . = not tested or not shown; ! = not active in a repeat; [ ] = another dose, or the depositor's remark. In the library only some 12% were active in any assay of this set; here they are far more common. Calls come from the whole dose curve; as a rule, active = well fitted curve in the direction sought with a large enough effect; inconclusive = small, poorly fitted or top-dose-only effect, or another doubt; inactive = no such curve, though single readings can be large; an effect the other way counts as inactive or inconclusive. Potency is the fitted concentration of half-maximal effect.

SMILES	PLK1 PBD block	JMJD2A Tudor	Sfp PPTase inh	HP1b chromo inh	BAZ2B block	G9a inh
COc1ccccc1CN1CCN(C(=O)COc2cccc(C)c2)CC1	-7%	32µM*	-25%	?	50µM*	?
O=C(Cc1ccccc1)N1CCN(Cc2cccc(Cl)c2)CC1	0%	3.2µM*	-18%	?	?	21%[0.501 µM]
COc1cc(C)c(-c2nc(CN3C[C@@H]4C[C@@H](C3)c3cccc(=O)n3C4)c(C)o2)cc1C	-5%	-18%	-5%	18%	-28%	?
COc1ccc(OC)c(CCNCc2c(C(=O)O)c(C)n(Cc3ccc(F)cc3Cl)c2C)c1	.	?	.	16%	50µM*	-27%[59 µM]
C=C1CC[C@H](O)C/C1=C/C=C1\CCC[C@]2(C)[C@@H]([C@H](C)CCCC(C)C)CC[C@@H]12	.	.	17%	.	.	16µM*!
COc1ccc(C[C@@H]2NC[C@H](O)[C@@H]2OC(C)=O)cc1	.	.	9%	.	.	11%[21.5 µM]
CCOC(=O)[C@]12Cc3cc4ccccc4cc3[C@H]1N(Cc1ccccc1)C(=O)c1ccccc12	12µM*	.	.	.	.	.
CC(=O)NC(Cc1ccc(N(CCCl)CCCl)cc1)C(=O)O (configuration not stated)	-3%	-10%	-1%	25%	8%	-25%[59 µM]
Cc1cccc(N2C(=O)NC(=O)/C(=C\c3ccc4c(c3)CCCN4Cc3ccccc3)C2=O)c1	?	-24%	45µM*	15%	?	?
O=C(CCN1CCN(c2ccccc2)CC1)c1ccc(Br)cc1	8.4µM*	-32%	-5%	21%	?	20µM*
c1ccc2c(c1)cc1ccc3cccc4ccc2c1c34	-2%	88%	.	147%	.	.
CCCCC(=O)C1C(=O)NC(=O)NC1=O	0%	56µM*	-7%	21%	-30%	-11%[59 µM]
CC1=CC(=O)c2c(O)cccc2C1=O	.	.	35µM*!	.	.	-98%[2.33 µM]
CCC/C=C/C=C/C(=O)OC1/C(=C/C(=O)OC)CC2CC(C(C)O)OC(=O)CC(O)CC3CC(OC(C)=O)C(C)(C)C(O)(CC4C/C(=C/C(=O)OC)CC(/C=C\C(C)(C)C1(O)O2)O4)O3 (configuration not stated)	.	.	10%	.	.	-8%[12.7 µM]
Cn1cc2c([N+](=O)[O-])cc([N+](=O)[O-])cc2n1	.	.	4%	.	?	79µM*
Cc1cccn2c(=O)c(/C=C(\C#N)c3nc4ccccc4s3)c(Oc3ccc(F)cc3)nc12	.	-9%	.	47%	-2%	-25%[59 µM]
Cc1ccc2c(c1)CC1(CN2C)C(=O)NC(=O)N(c2ccccc2C)C1=O (configuration not stated)	-19%	-5%[57.1 µM]	-9%	34%	-5%	10µM*
C/C(=N\N1CCCCCC1)c1c(O)n(C)c(=O)n(C)c1=O	.	.	24%	.	-7%	17%[12.7 µM]
COc1ccc(-n2c(O)c(/C=C3\C=Nc4ccccc43)c(=O)[nH]c2=O)cc1	-10%	-13%	-11%	40%	?	.
CC1=NN(c2ccccc2)C(=O)C1/C=C1/C(=O)NC(=O)N(c2cccc(C)c2)C1=O (configuration not stated)	.	.	-13%	.	?	-19%[59 µM]
C=CCn1c(O)c(C(CC)=NCc2cccnc2)c(=O)[nH]c1=O	-6%	44%	3%	38%	-3%	-30%
COc1ccc(C(C)=O)cc1CC(C(=O)c1ccc(F)cc1)N(C)C (configuration not stated)	-8%	-16%	-1%	6%	-23%	2%[59 µM]
Cc1ccccc1CN1CCc2nc(N3CCN(c4ccccn4)CC3)ncc2C1	.	89µM*	.	20%	?	-3%[12.7 µM]
CCCN[C@@H]1CCc2c(OC)cccc2[C@@H]1C	.	.	-5%	.	.	-1%[59 µM]
Cc1ccc(S(=O)(=O)Oc2ccccc2C=C2C(=O)NC(=O)NC2=O)cc1	4.7µM*	.	.	.	.	.
SMILES	PLK1 PBD block	JMJD2A Tudor	Sfp PPTase inh	HP1b chromo inh	BAZ2B block	G9a inh
CCN1CCN(Cc2ccccc2C)CC1	-7%	-19%	7%	20%	6%	3%[12.7 µM]
CN(C)C1C(=O)C(C(N)=O)=C(O)[C@@]2(O)C(=O)C3=C(O)c4c(O)cccc4[C@@](C)(O)C3[C@H](O)C12 (some centres not stated)	.	.	56µM*	.	.	.
Cc1ccc2c(c1)C1CN(C)CCC1N2C(=O)Nc1ccc(Cl)cc1 (configuration not stated)	-8%	-13%	-4%	45%	6%	-3%
O=[N+]([O-])NC1=NCN(Cc2ccco2)CN1Cc1ccco1	27µM*	?	?	?	-10%	-27%[59 µM]
CC(N)c1cccc(Cl)c1Cl (configuration not stated)	.	.	.	.	.	8%[59 µM]
C[C@]12CC[C@H]3[C@@H](CCC4=CC(=O)CC[C@@]43C)[C@@H]1CC[C@@H]2C(=O)CO	-10%	-18%	79µM*	36%	-17%	?
Clc1ccc([C@H](Cn2ccnc2)OCc2csc3c(Cl)cccc23)c(Cl)c1	.	.	-8%	.	.	-26%[21.5 µM]
CNC(=O)[C@H]1C[C@@H]1[C@H](NP(=O)(c1ccccc1)c1ccccc1)c1ccccc1	.	.	19%	.	.	.
Cc1c2ccncc2c(C)c2c1[nH]c1ccccc12	-7%	-9%	22µM*	43%	56µM*	21µM*!
CCS(=O)(=O)C(C)(C)S(=O)(=O)CC	.	.	14%	.	.	-38%[12.7 µM]
CN(CCc1nnc(N)s1)[N+](=O)[O-]	?	-15%	-4%	40%	-1%	22µM*
